# The source made the active and inactive calls.
# Tests used:
# Albumin (Bos taurus) = Albumin (Bos taurus) (UniProt P02769); test: compounds binding labelled BSA control protein – biochemical, small-molecule microarray, Alexa647 label, 635/667 nm fluorescence, artefact control for SMM control protein annotation, profiling panel (AID 1118); settings: BSA-A647 binding, fluorescence 635 nm, higher = more signal;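 further: score merges 667 nm emission intensity and signal-to-noise per printed compound spot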
# [1] = probe aXIP binding to arrayed compounds – biochemical, NeuroSMM set, 635/667 nm fluorescence, primary screen (AID 1119); settings: small-molecule microarray, higher = more signal, called active from +8 up or from −8 down;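 further: probe is the protein aXip251-270 applied at 1 µg/mL to compound-printed slides; binding of probe to printed compounds measured as 667 nm fluorescence plus signal to noise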
# [2] = probe aNOTCH3 binding on compound microarray – biochemical, small-molecule microarray, 635/667 nm fluorescence, primary screen (AID 1120); settings: higher = more signal;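 further: probe is a biotin-tagged antibody raised against NOTCH3 rather than NOTCH3 protein; score merges spot fluorescence near 667 nm with spot signal to noise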
# [3] = probe aNOTCH2 binding on compound microarray – biochemical, small-molecule microarray, 635/667 nm fluorescence, primary screen (AID 1121); settings: higher = more signal;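 further: score merges feature fluorescence read at 667 nm with its signal to noise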
# [4] = target: Carbonic anhydrase 2 (Homo sapiens) (UniProt P00918); test: compounds binding carbonic anhydrase 2 – biochemical, small-molecule microarray, Alexa647-labelled CAII, profiling panel (AID 1122); settings: CAII-A647 binding fluorescence, higher = more signal
# [5] = COS7 lysate on small-molecule microarray, probe aHis, 635 nm (AID 1123); settings: COS7 cell lysate, fluorescence, higher = more signal;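 further: z-score combines 667nm fluorescence intensity with signal-to-noise per printed compound spot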
# [6] = probe aLAP1 signal on lysate-treated microarray – cell lysate, small-molecule microarray, COS7 lysate, primary screen (AID 1124); settings: probe aLAP1, fluorescence, higher = more signal;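 further: lysate comes from COS7 cells expressing LAP1 and is applied at 0.3 µg/mL; score merges spot fluorescence near 667 nm with signal-to-noise over triplicate slides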
# Sam68 (KHDRBS1) = test: compounds binding KHDRBS1 protein – biochemical, small-molecule microarray, 635 nm fluorescence, primary screen (AID 1125); settings: higher = more signal;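 further: score merges 667 nm channel intensity with signal to noise over triplicate slides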
# [7] = tested on: Chordin-like protein 2 (CHRDL2); test: compounds binding chordin-like 2 – biochemical, small-molecule microarray, 635 nm fluorescence, primary screen (AID 1126); settings: fluorescence 635 nm, higher = more signal;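 further: printed compound slides probed with Chrdl2 protein at 4 µg/mL for 1 h at 4 C; score merges 667 nm emission intensity with signal to noise over three replicate slides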
# [8] = target: Concanavalin-A (Canavalia ensiformis) (UniProt P02866); test: compounds binding concanavalin A lectin – biochemical, small-molecule microarray, Alexa647 label, 635 nm, artefact control for SMM control protein annotation, primary screen (AID 1127); settings: ConA-A647 binding fluorescence, higher = more signal;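 further: z combines 667 nm emission intensity with signal-to-noise across three replicate slides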
# [9] = compounds binding Alexa647 anti-His antibody – biochemical, small-molecule microarray, 635 nm fluorescence, artefact control for SMM control protein annotation, primary screen (AID 1128); settings: higher = more signal;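 further: score merges feature fluorescence with signal-to-noise for each printed compound spot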
# [10] = tested on: Human papillomavirus type 1a E7 protein (residues 1-88); test: HPV1a E7 small-molecule binders, primary screen, biochemical, small-molecule microarray, residues 1-88, 635 nm (AID 1129); settings: small-molecule microarray binding, fluorescence 635 nm; higher = more signal
# [11] = target: Focal adhesion kinase 1 (Homo sapiens) (UniProt Q05397); test: PTK2 protein binding on printed compound slides – biochemical, small-molecule microarray, 635/667 nm fluorescence, BSA, DTT, primary screen (AID 1130); settings: 635 nm fluorescence, higher = more signal;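 further: composite of spot emission at 667 nm and signal to noise over triplicate slides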
# [12] = tested on: Fibrinogen (Alexa647-labelled); test: Alexa647-fibrinogen binding to printed small molecules – biochemical, small-molecule microarray, 635/667 nm fluorescence, artefact control for SMM control-protein annotation, profiling panel (AID 1131); settings: fibrinogen-A647 binding fluorescence, higher = more signal;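 further: z-score merges 667 nm fluorescence with per-spot signal-to-noise over triplicate slides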
# [13] = target: Follistatin (Homo sapiens) (UniProt P19883); test: FST protein binding to printed compounds – biochemical, small-molecule microarray, 635/667 nm fluorescence, primary screen (AID 1132); settings: 635 nm fluorescence, higher = more signal
# [14] = target: Fibroblast growth factor 2 (Homo sapiens) (UniProt P09038); test: basic fibroblast growth factor binding to printed compounds – biochemical, small-molecule microarray, 635/667 nm fluorescence, primary screen (AID 1133); settings: FGF2, fluorescence 635/667, higher = more signal
# [15] = JC-1 mitochondrial potential readout, lung cancer cells – cell-based, A549, JC-1 fluorescence, basal, 24 h, 100 nL, profiling panel (AID 1138); settings: higher = more signal;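 further: A549 lung adenocarcinoma cells under basal conditions with no added stimulus; test concentration not given here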
# Lefty1 = Lefty1 protein binding to printed compounds – biochemical, small-molecule microarray, 635/667 nm fluorescence, primary screen (AID 1139); settings: fluorescence 635/667, higher = more signal
# [16] = tested on: wheat germ agglutinin (Triticum aestivum), Alexa647-labelled; test: Alexa647-WGA lectin binding to printed small molecules – biochemical, small-molecule microarray, 635/667 nm fluorescence, artefact control for SMM control-protein annotation, profiling panel (AID 1140); settings: WGA-A647 binding, 635 nm fluorescence, higher = more signal;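 further: score merges 667 nm feature emission with signal to noise over triplicate slides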
# [17] = target: Luciferin 4-monooxygenase (Photinus pyralis) (UniProt P08659); test: inhibition of purified Photinus pyralis luciferase – biochemical, luminescence, purified enzyme, 2006 set, primary screen (AID 1141); settings: purified firefly luciferase, SteadyGlo luminescence, 30 min; higher = more signal, called active from +8 up or from −8 down;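 further: cell-free assay with purified firefly luciferase at 100 ng per well in PBS; test concentration not given here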
# Luciferin 4-monooxygenase (Photinus pyralis), sequence (P08659 whole entry, looked up): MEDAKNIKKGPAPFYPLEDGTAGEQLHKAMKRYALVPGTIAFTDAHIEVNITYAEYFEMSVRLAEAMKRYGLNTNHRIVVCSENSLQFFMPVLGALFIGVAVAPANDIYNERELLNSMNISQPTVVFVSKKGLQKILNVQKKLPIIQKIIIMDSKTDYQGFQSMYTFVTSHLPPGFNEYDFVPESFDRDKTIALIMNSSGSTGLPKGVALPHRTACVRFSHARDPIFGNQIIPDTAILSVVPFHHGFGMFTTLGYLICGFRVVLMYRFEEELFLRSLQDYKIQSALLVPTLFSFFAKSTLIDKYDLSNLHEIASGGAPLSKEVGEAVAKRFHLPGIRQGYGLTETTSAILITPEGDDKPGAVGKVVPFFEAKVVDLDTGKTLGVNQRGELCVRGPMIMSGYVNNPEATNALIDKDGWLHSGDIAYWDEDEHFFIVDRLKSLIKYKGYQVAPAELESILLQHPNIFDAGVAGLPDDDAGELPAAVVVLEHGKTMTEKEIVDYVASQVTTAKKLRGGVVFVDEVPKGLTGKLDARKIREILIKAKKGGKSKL
# Albumin (Bos taurus), sequence (P02769 whole entry, looked up): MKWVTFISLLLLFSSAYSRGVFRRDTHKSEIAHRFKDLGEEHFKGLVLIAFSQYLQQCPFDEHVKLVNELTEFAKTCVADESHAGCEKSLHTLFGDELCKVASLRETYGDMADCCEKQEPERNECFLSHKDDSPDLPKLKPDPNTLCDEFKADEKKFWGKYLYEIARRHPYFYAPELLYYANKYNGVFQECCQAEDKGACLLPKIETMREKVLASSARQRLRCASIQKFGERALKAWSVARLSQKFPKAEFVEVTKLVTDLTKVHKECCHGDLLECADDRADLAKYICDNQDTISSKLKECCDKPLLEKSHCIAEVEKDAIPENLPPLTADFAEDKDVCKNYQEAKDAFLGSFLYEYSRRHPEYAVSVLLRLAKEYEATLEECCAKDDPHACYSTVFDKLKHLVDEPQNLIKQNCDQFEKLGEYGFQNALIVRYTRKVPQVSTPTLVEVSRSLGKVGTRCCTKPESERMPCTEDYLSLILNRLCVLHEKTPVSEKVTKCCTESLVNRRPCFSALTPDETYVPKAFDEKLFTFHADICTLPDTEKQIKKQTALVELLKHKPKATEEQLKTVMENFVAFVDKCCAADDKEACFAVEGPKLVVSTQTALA
# Concanavalin-A (Canavalia ensiformis), sequence (P02866 whole entry, looked up): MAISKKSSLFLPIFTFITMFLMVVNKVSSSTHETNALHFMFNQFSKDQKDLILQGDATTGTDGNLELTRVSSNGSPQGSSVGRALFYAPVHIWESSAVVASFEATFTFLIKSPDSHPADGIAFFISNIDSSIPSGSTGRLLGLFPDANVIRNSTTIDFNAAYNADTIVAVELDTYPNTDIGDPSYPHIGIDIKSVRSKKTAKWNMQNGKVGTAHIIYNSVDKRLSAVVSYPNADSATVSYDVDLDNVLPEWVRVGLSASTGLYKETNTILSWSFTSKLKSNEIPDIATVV
# Focal adhesion kinase 1 (Homo sapiens), sequence (Q05397 whole entry, looked up): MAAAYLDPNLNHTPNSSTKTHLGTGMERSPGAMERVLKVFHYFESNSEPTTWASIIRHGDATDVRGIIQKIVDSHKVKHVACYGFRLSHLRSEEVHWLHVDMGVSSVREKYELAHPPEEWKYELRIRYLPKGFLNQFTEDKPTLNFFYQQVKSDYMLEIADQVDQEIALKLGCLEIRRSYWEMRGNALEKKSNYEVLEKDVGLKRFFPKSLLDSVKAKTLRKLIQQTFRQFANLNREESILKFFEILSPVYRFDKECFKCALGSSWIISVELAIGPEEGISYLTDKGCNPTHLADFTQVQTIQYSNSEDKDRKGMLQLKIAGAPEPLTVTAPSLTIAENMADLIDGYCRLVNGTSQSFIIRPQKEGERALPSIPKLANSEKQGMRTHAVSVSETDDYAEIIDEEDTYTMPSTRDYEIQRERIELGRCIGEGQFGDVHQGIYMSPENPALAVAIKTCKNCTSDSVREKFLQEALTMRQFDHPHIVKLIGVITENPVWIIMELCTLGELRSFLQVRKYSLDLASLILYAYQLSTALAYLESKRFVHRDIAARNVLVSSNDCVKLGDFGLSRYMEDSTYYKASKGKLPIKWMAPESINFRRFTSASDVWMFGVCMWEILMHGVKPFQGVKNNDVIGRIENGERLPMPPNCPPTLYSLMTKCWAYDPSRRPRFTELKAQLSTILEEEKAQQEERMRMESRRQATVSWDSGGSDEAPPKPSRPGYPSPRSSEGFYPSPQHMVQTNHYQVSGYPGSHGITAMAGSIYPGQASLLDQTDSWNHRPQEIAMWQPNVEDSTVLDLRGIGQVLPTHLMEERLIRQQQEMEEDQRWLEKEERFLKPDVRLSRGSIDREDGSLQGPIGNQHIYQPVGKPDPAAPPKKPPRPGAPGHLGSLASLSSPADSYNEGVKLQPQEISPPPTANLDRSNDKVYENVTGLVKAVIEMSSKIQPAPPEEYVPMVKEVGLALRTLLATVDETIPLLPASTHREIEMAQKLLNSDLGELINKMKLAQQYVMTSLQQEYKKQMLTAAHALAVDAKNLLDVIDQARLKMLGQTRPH
# Fibroblast growth factor 2 (Homo sapiens), sequence (P09038 whole entry, looked up): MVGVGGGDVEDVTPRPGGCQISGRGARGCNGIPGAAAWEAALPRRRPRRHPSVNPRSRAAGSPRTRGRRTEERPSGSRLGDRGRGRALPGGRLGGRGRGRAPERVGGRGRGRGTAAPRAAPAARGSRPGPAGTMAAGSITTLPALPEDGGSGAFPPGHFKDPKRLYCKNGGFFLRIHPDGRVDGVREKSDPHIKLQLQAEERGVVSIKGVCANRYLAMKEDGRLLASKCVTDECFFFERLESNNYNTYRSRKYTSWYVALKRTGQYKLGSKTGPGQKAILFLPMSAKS
# Follistatin (Homo sapiens), sequence (P19883 whole entry, looked up): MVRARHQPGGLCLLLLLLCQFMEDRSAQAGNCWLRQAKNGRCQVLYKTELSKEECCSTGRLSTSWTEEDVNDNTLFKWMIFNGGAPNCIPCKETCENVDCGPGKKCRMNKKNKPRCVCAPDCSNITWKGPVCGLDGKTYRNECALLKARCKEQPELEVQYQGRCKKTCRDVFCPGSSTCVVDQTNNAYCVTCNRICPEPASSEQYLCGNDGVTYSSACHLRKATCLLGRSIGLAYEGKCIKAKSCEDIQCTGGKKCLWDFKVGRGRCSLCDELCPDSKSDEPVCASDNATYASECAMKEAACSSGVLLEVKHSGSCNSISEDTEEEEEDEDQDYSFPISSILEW
Compound,composite z-score (Albumin (Bos taurus)),composite Z-score [1],composite z-score [2],composite z-score [3],composite z-score [4],composite z-score [5],composite z-score [6],composite z-score (Sam68 (KHDRBS1)),composite z-score [7],composite z-score [8],composite z-score [9],composite z-score [10],composite z-score [11],composite z-score [12],composite z-score [13],composite z-score [14],z-score [15],composite z-score (Lefty1),composite z-score [16],z-score [17]
O=C1NC(=O)C2C1C=CC(C(O)c1ccco1)N2Nc1ccccn1 (stereo not given),-0.176,0.0674 (inactive),-0.133,-0.0567,0.713,0.0264,0.861,0.14,0.146,-0.0501,-0.324,-0.0286,-0.429,-0.17,0.292,-0.127,-0.109,-0.042,0.325,-1.42 (inactive)
Cc1ccc(S[C@]2(C(=O)O)CC(=O)N(Cc3ccccc3Cl)[C@@H]2c2ccc(CO)cc2I)cc1,0.0877,-0.648 (inactive),-0.515,-0.269,0.31,0.546,-0.635,0.409,-0.0996,-0.1,0.12,0.193,0.287,-0.147,0.257,0.261,-0.134,-1.23,0.435,0.341 (inactive)
CCOC(=O)C1=C[C@@H](c2ccccc2)N(S(=O)(=O)c2ccc(C)cc2)[C@H]1c1ccccc1Cl,0.729,0.0277 (inactive),0.112,0.23,0.389,1.66,0.772,1.26,0.359,0.752,0.857,1.17,1.6,0.86,0.761,0.414,1.53,0.838,0.778,0.86 (inactive)
[N-]=[N+]=Nc1ccccc1C[C@]1(C(N)=O)N=C(c2ccc(OCCCO)cc2)O[C@H]1c1ccccc1N=[N+]=[N-],0.92,-0.199 (inactive),0.231,-0.0091,0.672,0.0754,0.193,1.31,-0.321,1.12,1.91,1.21,-0.0221,0.941,0.228,0.132,-0.777,-0.24,0.448,-4.76 (inactive)
O=C(NCC(F)(F)F)[C@@H]1c2ccccc2C(=O)N(Cc2ccc(OC(F)(F)F)cc2)[C@H]1c1ccc(CO)cc1,0.0667,-0.348 (inactive),-0.0647,-0.14,0.65,0.96,0.203,0.761,-0.374,0.711,0.191,-0.0826,0.518,-0.344,1.02,0.45,0.845,0.713,0.444,1.36 (inactive)
COc1cc(CO)cc(I)c1O[C@H]1C=C(C(=O)NCCO)C[C@@H](NCc2ccc(F)cc2)[C@@H]1O,-1.03,0.328 (inactive),-0.118,-0.148,0.223,0.369,0.205,0.352,0.306,0.0901,-1,0.822,-0.123,0.619,0.951,1.03,1.18,1.01,0.518,-0.0701 (inactive)
O=C1c2ccccc2[C@](Cc2ccccc2I)(C(=O)NCC(F)(F)F)[C@H](c2ccc(CO)cc2)N1C1CCCCC1,0.689,0.328 (inactive),-0.0026,-0.0956,0.729,2.31,0.326,1.31,0.227,1.16,1.64,1.21,-0.003,0.964,0.846,0.18,2.17,0.289,0.856,-1.61 (inactive)
CCOC(=O)C1=CC[C@@H](c2ccc(OCc3ccccc3)c(OC)c2)N(S(=O)(=O)c2ccc(C)cc2)[C@H]1c1ccc(SC)cc1,0.783,0.207 (inactive),0.386,0.202,0.625,2.53,0.157,1.31,0.525,0.806,1.44,1.24,0.398,0.715,0.761,0.159,-0.219,0.542,0.71,0.107 (inactive)
[N-]=[N+]=Nc1ccccc1[C@H]1OC(c2ccc(OCCCO)cc2)=N[C@@]1(CCS(=O)(=O)c1ccccc1)C(=O)NCCN1CCOCC1,0.189,-0.363 (inactive),0.189,0.069,0.449,1.72,0.503,1.31,0.577,0.923,1.51,1.26,0.56,0.938,1.34,0.471,0.162,0.619,0.821,-6.93 (inactive)
COCCOC(=O)N1C(=O)[C@@]2(c3cc(C#CC4=CCCCC4)ccc31)[C@H](C(N)=O)[C@H]1C(=O)O[C@H](c3ccccc3)[C@H](c3ccccc3)N1[C@@H]2c1ccccc1OCCO,-0.24,-0.0254 (inactive),-0.0057,-0.114,0.652,1.59,0.806,1.31,0.588,1.11,1.34,1.21,0.143,0.939,1.31,1.42,-1.89,0.943,1.05,-0.591 (inactive)
COCCCNC(=O)[C@@]1(Cc2ccccc2N=[N+]=[N-])N=C(c2ccc(OCCCO)cc2)O[C@H]1c1ccccc1,0.533,0.93 (inactive),0.0749,0.0202,0.35,1.99,1.25,1.04,0.099,0.79,2.18,1.21,0.854,0.776,1.46,1.03,0.624,0.256,0.759,-0.97 (inactive)

# From PubChem BioAssay
